HIF-2a block = HIF-2a inhibition. 786-0 RCC cells HIF-2a reporter, luciferase luminescence, overnight. inhibition, % at 18.8 µM. 360,000 compounds, 0.72% hits;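 active = inhibition of the luminescence signal of 40% or more relative to plate controls, in a single-dose primary screen at 18.75 µM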
CF NFkB inh = inhibitors of cystic fibrosis induced NF-kB | KKLEB NF-kB-GFP reporter, PAF-induced, GFP fluorescence overnight | inhibition, % at 5 µM | 360,000 compounds, 0.86% hits | AID 588850;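 active = at least 50% inhibition at 5 µM, scaled per plate between neutral and stimulator controls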;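 also: PAF is a Pseudomonas aeruginosa culture filtrate used as stimulus; plate controls were PAF-stimulated DMSO wells for no effect and unstimulated DMSO wells for full effect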
Shn3 3UTR inh = reduces Shn3 3'UTR luciferase signal in osteoblasts | Clone20 osteoblast Shn3 3'UTR firefly luciferase, 24 h | inhibition, % at 12.5 µM | 360,000 compounds, 0.52% hits | AID 588674;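 active = mean inhibition of at least 75% with every replicate also reaching 75%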;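 also: 0% = median of neutral control wells and 100% = pilot-screen positive control compound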
Peg3 prom inh = inhibitors of Peg3 promoter; 360,000 compounds, 1.7% hits; HeLa PEG-Prom luciferase reporter, luminescence, overnight; inhibition, % at 20 µM; AID 588405;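 active = inhibition of at least 50% at 20 µM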
KKLEB cytotox = reduces viability of KKLEB cystic fibrosis airway cells; 360,000 compounds, 0.36% hits; activity change (cytotoxicity), % at 5 µM; KKLEB CF airway cells viability, ATPlite luminescence, overnight; active compounds read low; cells stimulated with P. aeruginosa culture filtrate; AID 602141;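 active = corrected activity change at or below -50% at 5 µM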
CF NFkB conf = CF NF-kB inhibition confirmation, single concentration. shares compounds with CF NFkB inh. KKLEB CF airway cells, PAF-induced NF-kB-GFP fluorescence, overnight. inhibition, % at 5 µM. 1,300 compounds, 64% hits. AID 602472; in the data active = inhibition above about 40%;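 also: stimulus PAF is a Pseudomonas aeruginosa filtrate and not platelet activating factor; plate controls were DMSO wells with stimulus for no effect and unstimulated DMSO wells for full effect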
Mdm2 MdmX conf = Mdm2/MdmX (human) interaction inhibition, confirmed; shares compounds with HIF-2a block; SaOS-2 split-luciferase Mdm2/MdmX complementation, luminescence; inhibition, % at 8 µM; 740 compounds, 99% hits;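 active = mean inhibition of the luminescence signal across two replicates at or above 26 percent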
Target sequence (O15151 whole entry, looked up): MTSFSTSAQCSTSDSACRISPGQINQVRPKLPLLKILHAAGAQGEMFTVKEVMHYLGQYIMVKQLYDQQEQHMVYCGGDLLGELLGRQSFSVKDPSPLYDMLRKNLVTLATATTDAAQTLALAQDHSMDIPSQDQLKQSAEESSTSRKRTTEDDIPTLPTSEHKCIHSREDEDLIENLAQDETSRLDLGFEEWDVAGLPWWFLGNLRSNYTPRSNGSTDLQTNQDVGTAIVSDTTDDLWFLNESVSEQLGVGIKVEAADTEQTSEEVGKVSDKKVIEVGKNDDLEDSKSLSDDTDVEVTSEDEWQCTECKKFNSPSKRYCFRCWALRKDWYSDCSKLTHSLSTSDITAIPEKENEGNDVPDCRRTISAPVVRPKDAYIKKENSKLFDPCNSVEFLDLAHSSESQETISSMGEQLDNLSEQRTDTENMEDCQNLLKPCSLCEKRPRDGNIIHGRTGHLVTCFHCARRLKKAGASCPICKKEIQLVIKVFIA
Target sequence (Q00987 whole entry, looked up): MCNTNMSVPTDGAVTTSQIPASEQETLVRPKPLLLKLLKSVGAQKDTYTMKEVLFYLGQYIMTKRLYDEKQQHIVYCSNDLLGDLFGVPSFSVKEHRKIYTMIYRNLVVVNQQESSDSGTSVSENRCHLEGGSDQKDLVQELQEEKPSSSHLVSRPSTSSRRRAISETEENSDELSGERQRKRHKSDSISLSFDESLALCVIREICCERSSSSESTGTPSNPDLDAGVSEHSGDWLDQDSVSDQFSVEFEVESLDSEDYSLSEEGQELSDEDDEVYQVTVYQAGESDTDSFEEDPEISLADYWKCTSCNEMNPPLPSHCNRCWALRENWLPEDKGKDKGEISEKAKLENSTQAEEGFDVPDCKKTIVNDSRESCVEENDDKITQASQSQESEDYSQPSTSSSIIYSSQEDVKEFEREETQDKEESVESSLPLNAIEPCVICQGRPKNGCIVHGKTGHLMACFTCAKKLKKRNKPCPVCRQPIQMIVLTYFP
HIF-2a conf = HIF-2a inhibition, single concentration confirmation; 1,800 compounds, 56% hits; AID 651580; shares compounds with HIF-2a block; 786-0 RCC cells, HIF-2a luciferase reporter luminescence, overnight; inhibition, % at 18.8 µM;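 active = mean inhibition across four replicates of at least 40 percent at the single tested concentration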
HIF-1a cs = HIF-1a inhibition counter-screen for HIF-2a hits; shares compounds with HIF-2a block; AID 651589; MiaPaCa-2 HIF-1a luciferase reporter, desferoxamine, overnight; 1,800 compounds, 72% hits; inhibition, % at 18.8 µM;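 active = mean inhibition of the reporter signal across four replicates at the single tested dose of 50% or more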
Starred values were filed as active, the others as inactive; i = inactive; · = no result shown. Shown are actives, neighbours in structure and some others; about 2.6% of the full set was active somewhere.

SMILES | HIF-2a block | CF NFkB inh | Shn3 3UTR inh | Peg3 prom inh | KKLEB cytotox | CF NFkB conf | others
COc1cc(-c2cc(C(=O)Nc3ccc(S(=O)(=O)NCc4ccco4)cc3)c3ccccc3n2)cc(OC)c1OC | 11 | 64* | -1 | 58* | 8 | 98*
C=CCN(CC=C)c1ncnc2[nH]ncc12 | 15 | 65* | 5 | 13 | 3 | 63*
COC(=O)C(=Cc1ccccc1[N+](=O)[O-])C(=O)OC | 77* | 59* | 39 | 53* | -2 | 10 | HIF-2a conf=72*;HIF-1a cs=59*
COc1cc(O)c(CC=C(C)C)c(O)c1C(=O)CCc1ccc(O)cc1 | -303 | 52* | -3 | 13 | -4 | 44*
COc1cccc(-n2nc(C#N)c(Cl)cc2=O)c1 | 96* | 106* | 96* | 108* | -34 | 15 | Mdm2 MdmX conf=104*
Clc1ccccc1CNCc1ccncc1 | 4 | 0 | 8 | -152 | -10 | ·
CC(C)C[C@H](CO)Nc1nc(Nc2cccc(Cl)c2)c2ncn(C(C)C)c2n1 | -13 | 61* | 28 | 37 | -24 | 76*
CCCC(=O)Nc1ccc(C(=O)COC(=O)c2cc(C)oc2C)cc1 | 9 | 2 | 3 | -1 | 6 | ·
O=C(N/N=C/c1ccc2c(c1)OCO2)C(O)c1ccccc1 (stereo unspecified) | -141 | 11 | -28 | -107 | -2 | ·
Cc1cc(C)nc(Sc2ncnc(N)c2[N+](=O)[O-])n1 | 18 | 63* | 40 | 27 | -12 | 63*
CCC(C(=O)OCC(=O)C1(O)CCC2C3CCC4=CC(=O)CCC4(C)C3C(O)CC21C)C(C)C (stereo unspecified) | 0 | 56* | 42 | 29 | 5 | 10
c1cc(-c2nnc3sc(C4CCCCC4)nn23)ccn1 | 19 | 51* | -3 | 6 | -16 | 64*
O=C(CSc1nnc(-c2ccccc2O)n1-c1ccccc1)Nc1cccc(C(=O)O)c1 | 24 | 20 | -13 | 19 | -1 | ·
O=C(C=Cc1ccccc1)CC(c1ccccc1)N1CCOCC1 (stereo unspecified) | 70* | 94* | 24 | 108* | -36 | i | HIF-2a conf=-26;HIF-1a cs=102*
COc1ccc2c(=O)cc(-c3ccncc3)oc2c1OC | 27 | 59* | 75 | 89* | 2 | 77*
Cc1cc(C)n(-c2nc(NCCCN(C)C)c3c4c(sc3n2)CCCC4)n1 | -132 | 21 | -5 | 48 | -21 | ·
O=C(COc1cccnc1[N+](=O)[O-])NC1CCS(=O)(=O)C1 (stereo unspecified) | 15 | -11 | -20 | 1 | 5 | ·
CC(C)CC(NC(=O)CCC(=O)OCC(=O)[C@@]1(O)CCC2[C@@H]3CCC4=CC(=O)C=C[C@]4(C)C3[C@@H](O)C[C@@]21C)C(=O)O (stereo partly specified) | 24 | 83* | 7 | -3 | 30 | 19
COC(=O)c1cccc(NC(=O)Nc2ccc(Cl)c(Cl)c2)c1 | -376 | 12 | 13 | -145 | -17 | ·
O=C1c2ccccc2C(=O)c2c1cccc2N1CCCC1 | -58 | -16 | 6 | -11 | 2 | ·
CC(C)(C)NC(=O)COC(=O)c1c2c(nc3ccccc13)CCC2 | 14 | 14 | 15 | 40 | -1 | ·
Cc1ccc(Sc2c(C=O)c3ccccc3n2C)cc1 | 16 | 65* | 8 | 45 | -19 | 93* | Mdm2 MdmX conf=91*
O=C1CCC/C(=N/NC(=O)c2ccc(CN3c4cccc5cccc(c45)S3(=O)=O)cc2)C1 | 16 | -7 | -6 | 0 | -1 | ·
CC1=C(C(=O)N(C)C)CC(CC(=O)NC2CCCC2)C(=O)N1CCCN1CCCC1=O (stereo unspecified) | 5 | -18 | -9 | 4 | 9 | ·
O=C(NCc1ccccc1)Nc1cccn(Cc2ccccc2Cl)c1=O | -39 | 12 | 10 | -9 | 4 | ·
SMILES | HIF-2a block | CF NFkB inh | Shn3 3UTR inh | Peg3 prom inh | KKLEB cytotox | CF NFkB conf | others
Cc1ccc(NCCCn2cnc(C(=O)Nc3ccc(C)c(C)c3)n2)cc1C | -24 | -1 | 6 | -5 | 14 | ·
O=C(c1cc2cc(Br)ccc2o1)N1CCCC1 | -174 | -12 | -19 | -163 | -11 | ·
COc1ccccc1NCC(=O)NNCC(=O)Nc1ccc(F)c(Cl)c1 | 13 | 15 | -9 | 9 | -2 | ·
O=C(Nc1ccc(SC(F)F)cc1)c1cc(-c2ccncc2)nc2ccccc12 | 20 | -15 | 7 | 31 | -8 | ·
Cc1ccnc(NC(=O)CCCOc2cc(=O)n(C)c3ccccc23)c1 | i | 71* | -155 | 92* | 9 | 76*
Cc1ccccc1-c1nc(CS(=O)(=O)CC(=O)NCCCN2CC(C)CC(C)C2)c(C)o1 (stereo unspecified) | 5 | 15 | -6 | -4 | 11 | ·
CC(C)(C)C(=O)/C(=C/c1ccncc1)n1cncn1 | 93* | 75* | 98* | 101* | -10 | 83* | Mdm2 MdmX conf=102*;HIF-2a conf=62*;HIF-1a cs=106*
O=[N+]([O-])c1ccc2ncnc(Nc3ccc4c(c3)OCCO4)c2c1 | 14 | 65* | 15 | -4 | -17 | 38
Cc1cc(C(=O)c2ccccc2)c(NC(=O)CN2CCOCC2)s1 | 20 | 1 | 21 | 8 | 2 | ·
COC(=O)c1ccc(-c2ccc(/C=N/NC(=O)Cc3nnc(N)s3)o2)cc1 | -88 | -25 | -15 | -145 | 6 | ·
COc1ccc(NC(=O)Nc2cccc3c2O[C@H](CN(C)Cc2ccc(-c4ccccc4)cc2)[C@@H](C)CN([C@H](C)CO)C3=O)cc1 | -11 | 59* | 17 | 94* | -32 | -9
CC1(C)CC(=O)/C(=C(/O)CCCN2C(=O)c3ccccc3C2=O)C(=NC(C)(C)C)C1 | 18 | -5 | -8 | 3 | 6 | ·
COc1ccccc1/C=C/C(=O)c1c2c(c(C)[nH]c1=O)CCCC2 | 73* | 54* | -31 | 98* | -5 | 51* | Mdm2 MdmX conf=103*;HIF-2a conf=63*;HIF-1a cs=88*
CC(=O)N1CCCc2cc(S(=O)(=O)N3CCCC(C(=O)N4CCN(c5ccccc5)CC4)C3)ccc21 (stereo unspecified) | 15 | -1 | 83 | 12 | -2 | ·
O=C(CSc1c2c(nc3cc(Cl)ccc13)CCCC2)NCCCN1CCOCC1 | 9 | 37 | 80 | 8 | -7 | ·
COCCNc1nc(Oc2cncc(Cl)c2)c2sccc2n1 | 8 | 62* | 12 | 17 | -20 | 78*
CN(C)/C=C/C(=O)c1ccc2noc(-c3ccccc3)c2c1 | 8 | 57* | -4 | 4 | -4 | 82*
COC(=O)C1C(=O)/C(=C/N(C)C)C(=O)CC1(C)C (stereo unspecified) | 8 | 11 | -11 | 3 | 6 | ·
N/C(=C\C(=O)c1cc(Cl)ccc1O)C(Cl)(Cl)Cl | 25 | 54* | 40 | 29 | 5 | -62 | Mdm2 MdmX conf=103*
CS(=O)(=O)c1ccc(C(=O)OCC(=O)NCc2cccs2)cc1[N+](=O)[O-] | 83* | 90* | 97* | 108* | -33 | 43* | HIF-2a conf=24;HIF-1a cs=4

Screening results deposited in PubChem by several laboratories.
